From PubChem BioAssay
TDP1 cell noCPT: qHTS for Inhibitors of human tyrosyl-DNA phosphodiesterase 1 (TDP1): qHTS in cells in absence of CPT; DT40 Tdp1-/- hTDP1 cells, no CPT, ATP luminescence, 48 h; Potency, µM (highest dose often 46.2 µM), most hits filed as inhibitors; hit rate 15% among 420,000; AID 686978, 2013; note: nearly all actives have a fitted effect of over 55% in size
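DT40 Tdp1-/-;hTDP1 cells, no CPT (DMSO vehicle only), 400 cells/well; compounds pin-transferred; ≥48 hr, 37 °C; CellTiter-Glo 30 min RT dark, luminescence read.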
TDP1 block: inhibitors of human tyrosyl-DNA phosphodiesterase TDP1; Q9NUW8; recombinant TDP1, AlphaScreen DNA substrate cleavage; Potency, µM (titrated, usually from 130 µM), most hits filed as inhibitors; hit rate 0.28% among 350,000; note: nearly all actives have a fitted effect of over 40% in size
Target sequence (Q9NUW8 whole entry, looked up): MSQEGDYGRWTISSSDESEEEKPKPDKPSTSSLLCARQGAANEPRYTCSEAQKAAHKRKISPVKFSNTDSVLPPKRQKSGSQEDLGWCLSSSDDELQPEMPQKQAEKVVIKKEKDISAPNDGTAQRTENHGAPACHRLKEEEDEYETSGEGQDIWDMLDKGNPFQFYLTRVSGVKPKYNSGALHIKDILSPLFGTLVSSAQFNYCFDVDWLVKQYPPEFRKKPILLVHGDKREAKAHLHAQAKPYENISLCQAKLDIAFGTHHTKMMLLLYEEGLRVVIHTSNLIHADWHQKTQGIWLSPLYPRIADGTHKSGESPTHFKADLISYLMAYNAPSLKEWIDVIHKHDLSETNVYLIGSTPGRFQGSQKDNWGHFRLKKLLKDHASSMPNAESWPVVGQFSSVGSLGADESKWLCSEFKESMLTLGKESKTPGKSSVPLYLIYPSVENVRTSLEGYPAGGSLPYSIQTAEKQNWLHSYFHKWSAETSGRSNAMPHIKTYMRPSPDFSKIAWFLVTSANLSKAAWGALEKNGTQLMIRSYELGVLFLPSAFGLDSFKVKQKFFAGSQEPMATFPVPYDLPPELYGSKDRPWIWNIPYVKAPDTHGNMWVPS
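Here, a 5' biotin and 3' phosphotyrosine-FITC DNA oligonucleotide reports Tdp1 activity: intact substrate bridges AlphaScreen beads, while cleavage leaves a 3' phosphate and drops signal. All incubations at room temperature.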
ClpP mod: qHTS Assay for Activators of ClpP; AID 651965, 2013; ATP-dependent Clp protease proteolytic subunit (Bacillus subtilis (strain 168)), P80244; Potency, µM (top dose mostly 57.5 µM); purified B. subtilis ClpP, FRET peptide cleavage, 20 min; hit rate 1.9% among 340,000; active = well fitted falling curve with a large enough effect; inconclusive = small, poorly fitted or top-dose-only effect; inactive = no such curve, though single readings can be large or run the other way; note: the source files actives as falling curves though it sought activators and does not explain the sign; nearly all actives have a fitted effect of over 65% in size
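Buffer: 100 mM Tris/HCl pH8, 100 mM KCl, 0.05% low protease BSA, 2.5% glycerol, 0.01% Tween-20. ClpP 10 microg/mL final; 20 min RT; delta FRET normalized to ADEP and DMSO controls.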
DT40 TDP1 CPT: DT40-hTDP1 cell growth loss with CPT | chicken DT40 Tdp1-/-;hTDP1 cells + 20 nM CPT, ATP luminescence, 48 h | Potency, µM (highest dose often 46.2 µM), hits mostly inhibitors | hit rate 12% among 420,000 | AID 686979; note: nearly all actives have a fitted effect of over 55% in size
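Chicken DT40 Tdp1-/- cells stably complemented with human TDP1 were seeded at 400 cells/well in medium containing 20 nM camptothecin, exposed to pin-transferred compounds, and grown at 37 °C for at least 48 hr. Viability was read as ATP luminescence.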
Hits are given with their value; - = inactive; ? = inconclusive; . = not tested or not shown; [ ] = remark or other dose. An excerpt weighted towards active compounds, which were near 17% of everything screened. Unless noted, calls come from the whole dose curve; as a rule, active = well fitted curve in the direction sought with a large enough effect; inconclusive = small, poorly fitted or top-dose-only effect, or another doubt; inactive = no such curve, though single readings can be large; an effect the other way counts as inactive or inconclusive.

SMILES | TDP1 cell noCPT | TDP1 block | ClpP mod | DT40 TDP1 CPT
Cc1ccnc(Nc2nc(-c3c(C)nc4sccn34)cs2)c1 | ? | - | - | ?
O=[N+]([O-])c1ccc(N/N=C/c2sc(N3CCOCC3)nc2-c2ccccc2)c(S(=O)(=O)Nc2ccc(Cl)cc2)c1 | 1µM | - | - | 1.6µM
Nc1nc2c(nc(Br)n2C2CC(O)C(CO)O2)c(=O)[nH]1 (stereo not given) | - | - | . | -
C=CCn1c(SCC(=O)NCC2CCCO2)nc2scc(-c3ccc(OC)cc3)c2c1=O (stereo not given) | ? | - | - | ?
COC(=O)c1ccc(SCC(=O)N2CCC(C)CC2)c([N+](=O)[O-])c1 | ? | - | - | -
CC(C)CC(=O)N1CCN(c2ccc(NC(=O)c3ccco3)cc2)CC1 | - | - | ? | -
CCc1cccc(C)c1NC(=O)CN1CCN(S(=O)(=O)c2ccc(C(C)(C)C)cc2)CC1 | 23.1µM | . | . | -
COc1cc2sc3cc(NCc4ccc(C)o4)ccc3c(=O)c2cc1OC | 14.6µM | - | - | ?
O=C(CC1(O)C(=O)N(Cc2ccc3c(c2)OCO3)c2ccccc21)c1ccccc1 (stereo not given) | 5.8µM | - | - | 3.7µM
COc1ccc(CCn2c(=N)c(C(=O)NC3CCCC3)cc3c(=O)n4cccc(C)c4nc32)cc1 | 1.8µM | - | - | 1.5µM
O=C(CSc1c2c(nc3cc(Cl)ccc13)CCCC2)N1CCN(c2ccccc2)CC1 | 5.8µM | - | - | 7.31µM
CC(=O)Oc1ccc(/C=N/NC(=S)Nc2ccccc2)cc1 | - | - | - | -
Cc1sc2c(c1C)C(O)=C(C(=O)Nc1ccccc1)S(=O)(=O)N2C | ? | - | . | ?
N#Cc1c(N)n(CCOC(=O)c2cccc([N+](=O)[O-])c2)c2nc3ccccc3nc12 | 10µM | - | - | -
Cn1c2c(c(=O)n(C)c1=O)C(c1ccccc1C(F)(F)F)CC(=O)N2 (stereo not given) | ? | - | - | ?
Cc1cccc(CNC(=O)Cn2ccc3cc(S(=O)(=O)N4CCC(C)CC4)ccc32)c1 | ? | - | - | ?
O=C(COC(=O)c1ccc(F)c([N+](=O)[O-])c1)NC(=O)NCc1ccccc1 | ? | - | - | 21µM
CCCCN(C)CCNC(=O)c1nn(-c2ccc(OC)cc2)c(=O)c2c1c1ccccc1n2C | 18.4µM | - | - | ?
Cc1cccc(N(Cc2cc3ccccc3[nH]c2=O)C(=O)c2cccc(Cl)c2)c1 | 16µM | - | - | 23µM
COc1cc(NC(=O)CCc2c(C)noc2C)c(C(=O)O)cc1OC | - | . | - | -
O=C(NCCCN1CCN(c2ccccc2F)CC1)c1cc2c(Cl)nc3ccccc3c2s1 | 15µM | - | - | 16µM
O=c1[nH]c2ccc(NS(=O)(=O)c3ccc(F)cc3)cc2s1 | ? | - | - | -
CC1CCC2(CC1)SCC(=O)N2c1ccccc1 (stereo not given) | - | - | - | -
CCC1=Nc2cc(C(=O)NCCN3CCOCC3)ccc2Sc2ccc(Br)cc21 | - | - | - | -
CCOc1ccc(NS(=O)(=O)c2cc3c(cc2C)N(C)CCO3)cc1 | 20.6µM | . | - | 20.6µM
SMILES | TDP1 cell noCPT | TDP1 block | ClpP mod | DT40 TDP1 CPT
CCOc1ccc(C2=Nn3c(nnc3-c3ccc(OC)cc3)SC2)cc1 | 2.59µM | - | - | 2.06µM
CCOC(=O)c1ccc(NC(=O)NC2=NCCS2)cc1 | ? | . | - | -
COc1cc(CNCCSc2nnnn2C)ccc1OCc1ccc(F)cc1 | 21µM | - | - | 18µM
Cc1cc([N+](=O)[O-])cc(/C=N\NC(=O)C2COc3ccccc3O2)c1O (stereo not given) | 13µM | - | . | 16µM
CCCNC(=O)c1ccc(N2CCC3(CC2)CC(c2cccc(Br)c2)=NO3)c(NC(=O)c2ccccc2)c1 | 23µM | - | ? | ?
O=C(/C=C/c1ccccc1Br)c1ccc2c(c1)OCO2 | 23.1µM | - | - | 20.6µM
Cc1cc(C)n(CCCNC(=O)C(C)(C)Oc2ccc(Cl)cc2)n1 | ? | - | - | -
C=CC[C@H](CC(=O)N[C@H](CO)Cc1ccccc1)C(=O)N[C@H](COC(=O)[C@@H](CC=C)CC(=O)OC(C)(C)C)Cc1c[nH]c2ccccc12 | ? | - | - | ?
CN(C)c1ccc(/C=C/c2c3ccccc3cc[n+]2[O-])cc1 | ? | . | - | ?
O=S(=O)(CCSc1nc2ccccc2s1)c1nc2ccccc2s1 | 3.7µM | - | - | 6.5µM
COc1ccc(Cl)cc1C(=O)CSc1nnnn1C | - | - | - | -
Cc1ccc(C(CNS(=O)(=O)c2cc(F)ccc2F)N2CCN(C)CC2)cc1 (stereo not given) | ? | . | - | ?
COc1ccc(/C=C/C(=O)N(CC(C)C)CC(C)C)cc1Br | 16.4µM | - | - | 16.4µM
COc1cc2c(cc1OC)C(c1cc(-c3cc(Cl)ccc3Cl)oc1C)=NCC2 | 1µM | . | - | 1.3µM
COc1ccc(C(=O)NCC(c2ccco2)N2CCc3ccccc32)cc1 (stereo not given) | 2.6µM | . | . | 3.7µM
COc1ccc2c(c1)C1(Nc3ccccc3-c3nc4ccccc4n31)C(=O)N2 (stereo not given) | - | - | - | -
Cc1ccc(-n2cnc3cc(C(=O)NCc4ccc(F)cc4)ccc32)c(C)c1 | ? | - | - | 21µM
Nc1nc(-c2ccc([N+](=O)[O-])cc2)cc(=O)[nH]1 | - | . | . | -
C/C=C/C=C\C(=O)Nc1cccc(C2=NOC3(C2)C[C@@H](C(N)=O)N(C(=O)c2cc([N+](=O)[O-])cc([N+](=O)[O-])c2)C3)c1 (stereo not given in full) | - | - | - | ?
COc1ccc(Cc2nnc(NCCO)[nH]c2=O)cc1OC | 8.2µM | . | . | 16µM
CCc1cccc(CC)c1NC(=O)COC(=O)CC1c2ccccc2CCN1S(=O)(=O)c1ccc(F)cc1 (stereo not given) | 23µM | - | - | ?
CCCc1nc(SCc2cc(=O)c3ccc(C)c(C)c3[nH]2)n[nH]1 | ? | - | - | ?
O=C(CNCCC1=CCCCC1)Nc1ccc(N2CCCCCC2)cc1 | 21µM | - | - | 21µM
CC1CCCC(C)N1C(=O)COc1ccc(F)cc1 (stereo not given) | - | - | . | -
COc1cccc(-n2c(=O)n(Cc3ccccc3)c(=O)c3[nH]cnc32)c1C | ? | . | . | -
SMILES | TDP1 cell noCPT | TDP1 block | ClpP mod | DT40 TDP1 CPT
Cc1csc(NC(=O)c2nn(C)c(C)c2[N+](=O)[O-])n1 | - | - | - | -
OC(CN1CCCC1)Cn1ccc2ccccc21 (stereo not given) | - | . | - | -
Cc1ccc(-c2cc(C(=O)Nc3ccc(S(=O)(=O)Nc4ncccn4)cc3)[nH]n2)c(O)c1C | ? | - | . | ?
O=C(N/N=C/c1ccc2c(c1)OCO2)C1COc2ccccc2O1 (stereo not given) | 23µM | - | - | ?
COc1ccc(S(=O)(=O)N2CCCOC2CNC(=O)C(=O)NC2CCCC2)cc1 (stereo not given) | - | - | - | -
COc1ccc(-n2nc(C(=O)Nc3ccc(Br)cc3C)c3c4ccccc4n(C)c3c2=O)cc1 | - | - | - | -
Cc1noc(C)c1COc1ccc(C(=O)OCC(=O)Nc2ccc(C(=O)N(C)C)cc2)cc1 | - | - | - | -
Cc1nn(C)c2c1c(C(F)(F)F)cc(=O)n2C(C)C(=O)N1CCN(c2ccccc2)CC1 (stereo not given) | ? | - | - | 23.1µM
O=C(OCc1c(-c2ccccc2)ncc2ccccc12)c1ccccc1C(F)(F)F | ? | - | - | 1µM
CC(NS(=O)(=O)c1cc2c3c(c1)CCN3C(=O)CC2)c1ccccc1 (stereo not given) | - | . | - | -
